# According to the supplement of paper PMC12350171:
# Where a name gives a salt, the structure may show the parent alone.
# Test system: Haemophilus parainfluenzae
# Experiment: growth AUC normalised to DMSO control (fraction of control); higher = less growth inhibition, active = hit call of the paper
# Settings: 20 µM;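 active = AUC significantly below DMSO controls by Student t-fit with adjusted P under 0.01; inactive = not significantly reduced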
# Method in brief: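 Hemin and NAD were added to the medium for Haemophilus parainfluenzae. All pathogens, after two anaerobic passages, were inoculated at a starting OD578 of 0.01 into pre-reduced mGAM plates with 20 μM compound and 1% DMSO under breathable seals, and OD578 was read hourly for 24 h in three biological replicates. AUC of each growth curve was obtained with the trapezoidal rule up to the exponential-to-stationary transition and normalised to DMSO controls from the same plate.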
row,Compound,growth AUC normalised to DMSO control
1,C[C@]12CCC(=O)C=C1CC[C@@H]1[C@@H]2[C@@H](O)C[C@@]2(C)[C@H]1CC[C@]2(O)C(=O)CO [Hydrocortisone],0.936 (inactive)
2,C=C1C[C@H]2[C@@H]3C=C(C)C4=CC(=O)CC[C@]4(C)[C@H]3CC[C@]2(C)[C@@]1(OC(C)=O)C(C)=O [Melengestrol acetate],1.06 (inactive)
3,COc1cc([S+](C)[O-])ccc1-c1nc2cccnc2[nH]1 (stereo not drawn) [Sulmazole],1 (inactive)
4,CC[C@H](c1ccc(O)cc1)[C@@H](CC)c1ccc(O)cc1 [Hexestrol],0.984 (inactive)
5,CCCCCN(CCCCC)C(=O)C(CCC(=O)O)NC(=O)c1ccc(Cl)c(Cl)c1 (stereo not drawn) [Lorglumide sodium salt],0.982 (inactive)
6,C=CCOc1ccccc1OCC(O)CNC(C)C (stereo not drawn) [Oxprenolol hydrochloride],0.958 (inactive)
7,"CC(C)NC[C@@H](O)COc1ccc(CC(N)=O)cc1 [(R,+) Atenolol]",0.98 (inactive)
8,CCOC(=O)[C@H](CCc1ccccc1)N[C@@H](C)C(=O)N1[C@H](C(=O)O)C[C@@H]2CCC[C@@H]21 [Ramipril],1.02 (inactive)
